{
  "source": "PubChem BioAssay (Tox21)",
  "note": "Inconclusive results are not listed. Entries that show only a call come without a potency. Values without a mark were called inactive. Calls of active or inactive are those of the source. Calls follow the shape of the dose curve; as a rule, active = well fitted cell-killing curve with a large enough effect in the repeat runs; inconclusive = weak or mixed curves; inactive = flat fitted curve, though single readings scatter. Potency is read from the fitted curve at half-maximal effect.",
  "data": [
    {"experiment": "qHTS RealTime-Glo MT Cell Viability Assay in HepG2 cells - 24 hour (AID 1224867); also: nearly all actives have a fitted effect of over 50% in size", "settings": "RealTime-Glo luminescence; series mostly up to 76.8 µM", "source_text": "U.S. Tox21 Program National Center for Advancing Translational Sciences [NCATS] NIH Chemical Genomics Center [NCGC] U.S. Environmental Protection Agency [EPA] National Institutes of Environmental Health Sciences [NIEHS] National Toxicology Program [NTP] U.S. Food and Drug Administration [FDA] Tox21 Assay Overview: Measure of cell viability is critical in the cell-base assay. Analysis of cell viability is necessary for the characterization of cell responses to cytotoxic drugs and environmental stress. A RealTime-Glo MT Cell Viability Assay to monitor cell viability in real time of continues cell culture during 40 hours of compound treatment was used to screen Tox21 10K library compounds in HepG2 cells. The RealTime-Glo MT Cell Viability Assay is a nonlytic, homogeneous, bioluminescent method to measure cell viability in real time using a simple, plate-based method. The assay involves adding NanoLuc luciferase and a cell-permeant prosubstrate to cells in culture. Viable cells reduce the proprietary prosubstrate to generate a substrate for NanoLuc luciferase. This substrate diffuses from cells into the surrounding culture medium, where it is rapidly used by the NanoLuc Enzyme to produce a luminescent signal. The signal correlates with the number of viable cells, making the assay well suited for cytotoxicity studies.\nTox21 Assay Protocol Summary: The mixture of HepG2 cell suspension and reagents were dispensed at 600cells/6 ul/well in 1536-well tissue culture treated black solid bottom plates using a Multidrop dispenser. After the assay plates were incubated at a 37 C/5% CO2 incubator for 5 hours, 23 nL of compounds dissolved in DMSO, positive and negative controls was transferred to the assay plate by a pintool work station. The plates were incubated at 37 C for 40 hours. The luminescence intensity were measured at 0h, 8h, 16h, 24h, 32h and 40h time points using ViewLux plate reader during compound treatment.", "values": [
      {"smiles": "CCN(CC)CCN1C(=O)CN=C(c2ccccc2F)c2cc(Cl)ccc21", "Potency": "inactive"},
      {"smiles": "S=C=Nc1ccccc1", "Potency": "inactive"},
      {"smiles": "COC(=O)/C=C(\\C)OP(=O)(OC)OC", "Potency": "inactive"},
      {"smiles": "CCC(C)Br", "note": "(stereo not given)", "Potency": "inactive"},
      {"smiles": "N#CC(C#N)=NNc1cccc(Cl)c1", "Potency": "19.5 µM (active)"},
      {"smiles": "CN(C)CCc1c[nH]c2ccccc12", "Potency": "inactive"},
      {"smiles": "CC(=O)[O-].CC(=O)[O-].CC(=O)[O-].[Cr+3]", "Potency": "inactive"},
      {"smiles": "CCC1(CC)C(=O)N=C(O)NC1=O", "Potency": "inactive"},
      {"smiles": "CCOP(=O)(OCC)Oc1nc(Cl)c(Cl)cc1Cl", "Potency": "inactive"},
      {"smiles": "N#Cc1sc2c(=O)c3ccccc3c(=O)c=2sc1C#N", "Potency": "11 µM (active)"},
      {"smiles": "Nc1ccc(N=Nc2ccccc2)cc1", "Potency": "inactive"},
      {"smiles": "ClC(Cl)C(Cl)(Cl)Cl", "Potency": "inactive"},
      {"smiles": "CC1=C2C[C@H]3[C@@H](CC=C4C[C@@H](O)CC[C@@]43C)[C@@H]2CC[C@]12O[C@@H]1C[C@H](C)CN[C@H]1[C@H]2C", "Potency": "inactive"},
      {"smiles": "COc1c2c(cc3c1OCO3)CCN(C)C2", "Potency": "inactive"},
      {"smiles": "CCOP(=S)(OCC)Oc1cc(C)nc(N(CC)CC)n1", "Potency": "inactive"},
      {"smiles": "CSC(C)(C)/C=N/O", "Potency": "inactive"},
      {"smiles": "CCC1COC(Cn2cncn2)(c2ccc(Cl)cc2Cl)O1", "note": "(stereo not given)", "Potency": "inactive"},
      {"smiles": "Clc1c(Cl)c(Cl)c(Cl)c(Cl)c1Cl", "activity change, negative = cytotoxicity": "-0.564% [at 6.97 µM]"},
      {"smiles": "CN/C(=N\\[N+](=O)[O-])NCc1cnc(Cl)s1", "Potency": "inactive"},
      {"smiles": "C[C@]12C/C(=C/O)C(=O)C[C@@H]1CC[C@@H]1[C@@H]2CC[C@@]2(C)[C@H]1CC[C@]2(C)O", "Potency": "inactive"},
      {"smiles": "CC1CCCC1", "Potency": "inactive"},
      {"smiles": "CC(C)C(Br)C(=O)NC(N)=O", "note": "(stereo not given)", "Potency": "inactive"},
      {"smiles": "O=C(N[C@H]1N=C(c2ccccc2F)c2cccc3c2N(CC3)C1=O)c1cc2ccccc2[nH]1", "Potency": "inactive"},
      {"smiles": "CCN(CC)CCc1c[nH]c2ccccc12", "Potency": "inactive"},
      {"smiles": "CCN(CC)Cc1nccn1-c1ccc([N+](=O)[O-])cc1C(=O)c1ccccc1Cl", "Potency": "inactive"},
      {"smiles": "COc1ccc2[nH]cc(CCN(C(C)C)C(C)C)c2c1", "Potency": "inactive"},
      {"smiles": "O=[N+]([O-])c1cc(C(F)(F)F)c(Cl)c([N+](=O)[O-])c1Nc1ncc(C(F)(F)F)cc1Cl", "Potency": "21.9 µM (active)"},
      {"smiles": "Nc1ccc(Cl)cc1C(=O)c1ccccc1F", "Potency": "inactive"},
      {"smiles": "CCC[CH2][Sn]([CH2]CCC)([CH2]CCC)[O][Sn]([CH2]CCC)([CH2]CCC)[CH2]CCC", "Potency": "0.603 µM (active)"},
      {"smiles": "c1ccc2c(c1)cc1ccc3cccc4ccc2c1c34", "Potency": "inactive"},
      {"smiles": "O=[N+]([O-])C(Br)Br", "Potency": "inactive"},
      {"smiles": "ClC1=C(Cl)[C@]2(Cl)[C@H]3[C@H]([C@@H]4C=C[C@H]3C4)[C@@]1(Cl)C2(Cl)Cl", "Potency": "54.9 µM (active)"},
      {"smiles": "C=CCOC(=O)c1ccccc1N", "Potency": "inactive"},
      {"smiles": "CN1CCc2cc3c(cc2C1O)OCO3", "note": "(stereo not given)", "Potency": "inactive"},
      {"smiles": "[O]=[Cr][O][Cr]=[O]", "Potency": "inactive"},
      {"smiles": "Cc1ccc(C)c2ccccc12", "Potency": "inactive"},
      {"smiles": "O=[N+]([O-])[O-].[Tl+]", "Potency": "inactive"},
      {"smiles": "CC#C[C@]1(O)CC[C@H]2[C@@H]3C[C@H](C)C4=CC(=O)CC[C@]4(C)[C@H]3CC[C@@]21C", "Potency": "inactive"},
      {"smiles": "Cc1cccc(Cc2cnc[nH]2)c1C", "Potency": "inactive"},
      {"smiles": "Nc1ccccc1-c1ccccc1", "Potency": "inactive"}
    ]}
  ]
}
